T cruzi growth-1 – inhibitors of T. cruzi proliferation. T. cruzi beta-gal in NIH3T3, GalScreen luminescence, 90 h. hit rate 5.9% among 77,000. inhibition, % at 8.34 µM;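 active means mean inhibition above about 93%, with at least 55% of replicates each passing it, limit read from the data, passing the limit was not always enough; inconclusive means only one of those two conditions holds; inactive means neither condition holds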
Pf Dd2 growth – inhibitors of Plasmodium falciparum Dd2 growth; activity change, % at 10 µM; hit rate 2.3% among 94,000; AID 1159554; P. falciparum Dd2 growth, SYBR Green, 72 h; hits give low values; in the data active means activity change below about -80%; inconclusive means no clear call, values can overlap the other calls
C diff HTS – blocks growth of Clostridium difficile; growth activity, negative = inhibition, % at 16 µg/mL (by protocol); AID 1259249; Clostridium difficile clinical isolate growth, OD600, 24 h; hits give low values; hit rate 0.25% among 86,000;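 active means mean growth activity at or below -80% and every replicate also at or below -80%; inconclusive means mean at or below -80% but some replicate above -80%; inactive means mean growth activity above -80%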;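 further: 0% = DMSO wells and -100% = levofloxacin 16 µg/mL wells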
T cruzi growth-2 – blocks T. cruzi growth in NIH3T3 host cells; shares compounds with T cruzi growth-1; hit rate 72% among 5,600; inhibition, % at 8.35 µM; T. cruzi beta-gal in NIH3T3, GalScreen luminescence, 90 h; AID 651739;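 active means mean replicate inhibition above about 95% and at least 55% of replicates individually reaching it, limit read from the data; inconclusive means only one of the two criteria is met; inactive means neither criterion is met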
T cruzi growth-3 – blocks T. cruzi growth in NIH3T3 host cells | shares compounds with T cruzi growth-1 | hit rate 21% among 5,600 | T. cruzi beta-gal in NIH3T3, GalScreen luminescence, 90 h | inhibition, % at 2.09 µM;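 active means mean inhibition above about 95%, with at least 55% of replicates also reaching it, limit read from the data; inconclusive means meets just one of the two conditions; inactive means meets neither condition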;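 further: plate controls were neutral control median for no effect and positive control median for full effect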
NIH3T3 tox – NIH/3T3 (mouse) viability loss; shares compounds with T cruzi growth-1; NIH/3T3 viability, CellTiter-Glo ATP luminescence, 90 h; cytotoxicity (signal decrease), % at 8.35 µM; hit rate 14% among 5,600; AID 651742;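 active means mean signal decrease across replicates above about 35% based on untreated-well scatter, with enough replicates individually passing, limit read from the data; inconclusive means no rule stated though some were filed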;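 further: 0% = median of neutral control wells and 100% = median of positive control wells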
NIH3T3 tox 2 – kills mouse NIH/3T3 fibroblasts; shares compounds with T cruzi growth-1; NIH/3T3 viability, CellTiter-Glo ATP luminescence, 90 h; inhibition, % at 24.9 µM; hit rate 56% among 5,600;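 active means mean loss of cell viability signal at or above a set limit, and enough replicates individually reaching it; inconclusive means meets only the mean limit or only the replicate share; inactive means meets neither condition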;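 further: 0% = median of neutral control wells and 100% = median of positive control wells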
An asterisk follows results filed as active. An excerpt weighted towards active compounds, which were near 6.8% of everything screened.

Results for C[C@@H]1CN([C@H](C)CO)C(=O)Cc2cc(NC(=O)Cc3cn(C)c4ccccc34)ccc2O[C@@H]1CN(C)Cc1ccc(-c2ccccc2)cc1 ?
T cruzi growth-1: 91; Pf Dd2 growth: -6; C diff HTS: -1

What do the screens show for `C[C@@H]1CN([C@H](C)CO)C(=O)c2cc(NS(=O)(=O)c3cccs3)ccc2O[C@H]1CN(C)Cc1ccc(-c2ccccc2)cc1`?
T cruzi growth-1: 19; Pf Dd2 growth: 1; C diff HTS: -7

How did Cc1noc(C)c1S(=O)(=O)N(C)C[C@@H]1OCCCC[C@@H](C)Oc2ccc(NS(=O)(=O)c3ccc(Cl)cc3)cc2C(=O)N([C@H](C)CO)C[C@@H]1C do in these assays?
T cruzi growth-1: 38; Pf Dd2 growth: -3; C diff HTS: 0

Results for C[C@@H]1CCCCO[C@@H](CN(C)Cc2ccc3c(c2)OCO3)[C@@H](C)CN([C@H](C)CO)C(=O)c2cc(NC(=O)Nc3ccc(C(F)(F)F)cc3)ccc2O1 ?
T cruzi growth-1: 127*; Pf Dd2 growth: -4; C diff HTS: -5; T cruzi growth-2: 90; T cruzi growth-3: 110*; NIH3T3 tox: 1; NIH3T3 tox 2: 17

What do the screens show for `Cc1ccc(S(=O)(=O)N(C)C[C@H]2Oc3cc(-c4cccc(F)c4)ccc3S(=O)(=O)N([C@H](C)CO)C[C@H]2C)cc1`?
T cruzi growth-1: 121*; Pf Dd2 growth: -7; C diff HTS: 8; T cruzi growth-2: 102*; T cruzi growth-3: 94; NIH3T3 tox: 24; NIH3T3 tox 2: 43*

How did C[C@@H]1CN([C@@H](C)CO)C(=O)c2cc(C#CC3CCCC3)cnc2O[C@@H]1CN(C)S(=O)(=O)c1cccc(F)c1 do in these assays?
T cruzi growth-1: 104*; Pf Dd2 growth: -58; C diff HTS: 3; T cruzi growth-2: 96*; T cruzi growth-3: 72; NIH3T3 tox: 29; NIH3T3 tox 2: 75*

What do the screens show for `CC(C)C#Cc1cnc2c(c1)C(=O)N([C@@H](C)CO)C[C@H](C)[C@@H](CN(C)Cc1cncnc1)O2`?
T cruzi growth-1: 97*; Pf Dd2 growth: 22; C diff HTS: -2; T cruzi growth-2: 99*; T cruzi growth-3: 11; NIH3T3 tox: -16; NIH3T3 tox 2: 11

Results for C[C@@H]1CCCCO[C@H](CN(C)Cc2ccccc2)[C@H](C)CN([C@@H](C)CO)C(=O)c2cc(N(C)C)ccc2O1 ?
T cruzi growth-1: -46; C diff HTS: -1

Results for CC(=O)N1CC2(C1)[C@H](c1ccccc1)[C@@H](CO)N2Cc1ccccc1 ?
Pf Dd2 growth: 0; C diff HTS: -6

What do the screens show for `C[C@@H]1CN([C@@H](C)CO)S(=O)(=O)c2ccc(-c3ccncc3)cc2O[C@@H]1CN(C)Cc1ccc(Oc2ccccc2)cc1`?
T cruzi growth-1: inconclusive; Pf Dd2 growth: -84*; C diff HTS: 5; T cruzi growth-2: 99*; T cruzi growth-3: 108*; NIH3T3 tox: 74*; NIH3T3 tox 2: 74*

How did COc1ccc2c3c(n(C)c2c1)[C@H](CO)N(CC1CC1)CC31CCN(C(=O)c2cccnc2)CC1 do in these assays?
Pf Dd2 growth: 1; C diff HTS: 4

What do the screens show for `CC(C)CC#Cc1ccc([C@H]2[C@@H](CO)N3CCCCN(C(=O)NC4CCCC4)C[C@@H]23)cc1`?
T cruzi growth-1: 118*; Pf Dd2 growth: 2; C diff HTS: -27; T cruzi growth-2: 110*; T cruzi growth-3: 79; NIH3T3 tox: 19; NIH3T3 tox 2: 104*

How did CN(C)CC#Cc1ccc([C@H]2[C@@H](CO)N3CCCCN(C(=O)C4CC4)C[C@H]23)cc1 do in these assays?
T cruzi growth-1: 102*; Pf Dd2 growth: 23; C diff HTS: -3; T cruzi growth-2: 6; T cruzi growth-3: -24; NIH3T3 tox: 21; NIH3T3 tox 2: 36*

How did CCCC(=O)Nc1ccc2c(c1)C(=O)N(C)C[C@@H](OC)[C@H](C)CN(Cc1cc(F)ccc1F)[C@H](C)CO2 do in these assays?
T cruzi growth-1: 69; Pf Dd2 growth: -64

How did CN1c2ccc(-c3ccccc3F)cc2[C@H]2[C@H](CCN2C(=O)NC2CCCCC2)[C@H]1CO do in these assays?
Pf Dd2 growth: -13; C diff HTS: 9

Results for COc1ccc(NC(=O)N2CCC3(CC2)CN(CC2CC2)[C@@H](CO)c2c3c3ccc(OC)cc3n2C)cc1 ?
Pf Dd2 growth: 41

How did CC(=O)N[C@@H]1CC[C@H](CC(=O)NCC2CCCCC2)O[C@@H]1CO do in these assays?
T cruzi growth-1: -20; Pf Dd2 growth: -9; C diff HTS: -1

How did COc1ccc2c3c(n(C)c2c1)[C@H](CO)N(S(C)(=O)=O)CC31CN(CC2CCOCC2)C1 do in these assays?
Pf Dd2 growth: 34; C diff HTS: -3

What do the screens show for `C[C@@H]1CCCCO[C@H](CN(C)S(=O)(=O)c2cn(C)cn2)[C@@H](C)CN([C@@H](C)CO)C(=O)c2cc(NS(C)(=O)=O)ccc2O1`?
T cruzi growth-1: -51; Pf Dd2 growth: -25; C diff HTS: 2

How did CC(C)NC(=O)N(C)C[C@H]1OCCCC[C@@H](C)Oc2ccc(NC(=O)c3ccncc3)cc2C(=O)N([C@H](C)CO)C[C@H]1C do in these assays?
T cruzi growth-1: 5; C diff HTS: -1

Results for Cc1ccc(S(=O)(=O)Nc2ccc3c(c2)C(=O)N([C@@H](C)CO)C[C@@H](C)[C@H](CN(C)S(=O)(=O)c2c(C)noc2C)OCCCC[C@@H](C)O3)cc1 ?
T cruzi growth-1: 16; Pf Dd2 growth: 0; C diff HTS: -5

What do the screens show for `O=C(Nc1cc(Cl)cc(Cl)c1)N[C@@H]1CC[C@@H](CCNS(=O)(=O)c2cccc(F)c2)O[C@@H]1CO`?
T cruzi growth-1: 147*; Pf Dd2 growth: -26; C diff HTS: 8; T cruzi growth-2: 104*; T cruzi growth-3: 3; NIH3T3 tox: 10; NIH3T3 tox 2: 65*

What do the screens show for `COc1ccc(S(=O)(=O)N(C)C[C@@H]2OCCCC[C@@H](C)Oc3ccc(NS(=O)(=O)c4ccc(Cl)cc4)cc3C(=O)N([C@H](C)CO)C[C@H]2C)cc1`?
Pf Dd2 growth: -23; C diff HTS: -12

Results for COc1ccc(C#Cc2ccc3c(c2)[C@H]2[C@H](CCN2C(=O)c2ccncc2)[C@H](CO)N3)cc1 ?
T cruzi growth-1: 101*; Pf Dd2 growth: -60; C diff HTS: 53; T cruzi growth-2: 107*; T cruzi growth-3: 61; NIH3T3 tox: 26; NIH3T3 tox 2: 38*

Compound activity from PubChem BioAssay.
